# Assay outcomes (PubChem BioAssay)
# proKLK7 act = proKLK7 (human) activation, primary screen | P49862 | purified proKLK7, EDANS-DABCYL substrate fluorescence; 100% is mature enzyme control, 0% vehicle | activation, % at 7 µM | 0.9% of 370,000 active | AID 652039;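 active means activation above the mean of all tested compounds plus 3 SD, computed per campaign excluding outliers beyond control limits, cut at about 13% in these data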
# LEDGF integ inh = blocks HIV-1 LEDGF/p75-dependent DNA integration. inhibition, % at 3.7 µM. 0.64% of 370,000 active. TR-FRET IN-LEDGF/p75 DNA integration, Eu/Cy5;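 active means inhibition above the screen-wide mean plus 3 SD, cut at about 13% in these data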;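 further: signal is the Cy5 over europium emission ratio at 671 and 618 nm; 0% = plate median of compound wells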
# UHRF1 MBD2 ctr = blocks human UHRF1 binding to methylated DNA | UHRF1 binding to methylated oligo, TR-FRET | inhibition, % at 4.4 µM | Q96T88 | 0.75% of 370,000 active; in the data active means inhibition above about 21%;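 further: UHRF1 SRA domain binding a hemimethylated CpG hairpin DNA probe; 0% = median of test compound wells and 100% = reference inhibitor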
# Target sequence (Q96T88 whole entry, looked up, the tested form may be a part): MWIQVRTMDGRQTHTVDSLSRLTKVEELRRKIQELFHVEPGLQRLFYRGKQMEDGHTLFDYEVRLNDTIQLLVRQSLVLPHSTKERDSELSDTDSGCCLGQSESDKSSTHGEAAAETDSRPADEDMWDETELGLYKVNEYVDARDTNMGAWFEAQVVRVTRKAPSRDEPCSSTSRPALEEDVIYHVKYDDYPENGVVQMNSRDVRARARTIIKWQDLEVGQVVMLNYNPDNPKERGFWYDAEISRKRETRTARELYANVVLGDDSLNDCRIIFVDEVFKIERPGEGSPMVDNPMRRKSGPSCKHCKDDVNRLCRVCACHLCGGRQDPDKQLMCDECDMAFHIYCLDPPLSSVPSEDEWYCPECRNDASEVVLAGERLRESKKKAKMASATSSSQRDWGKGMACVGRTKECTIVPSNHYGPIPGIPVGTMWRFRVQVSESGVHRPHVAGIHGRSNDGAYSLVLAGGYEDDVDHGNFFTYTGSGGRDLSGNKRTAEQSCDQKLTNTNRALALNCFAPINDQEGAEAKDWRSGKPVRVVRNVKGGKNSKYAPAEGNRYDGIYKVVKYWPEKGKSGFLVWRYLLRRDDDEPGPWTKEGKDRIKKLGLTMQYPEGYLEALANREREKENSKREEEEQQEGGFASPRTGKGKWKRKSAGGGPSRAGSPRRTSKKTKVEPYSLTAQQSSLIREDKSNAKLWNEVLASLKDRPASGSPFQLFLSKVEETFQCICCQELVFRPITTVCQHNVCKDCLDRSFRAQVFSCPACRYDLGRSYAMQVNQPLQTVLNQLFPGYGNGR
# Rin1 Abl inh = blocks binding of human Rin1 to Abl; TR-FRET Rin1/Abl binding, biochemical; inhibition, % at 7.35 µM; 0.4% of 360,000 active; AID 588664; in the data active means inhibition above about 5%, passing the limit was not always enough
# MBD2 DNA inh = blocks human MBD2 binding to methylated DNA | inhibition, % at 4.4 µM | 0.31% of 370,000 active | Q9UBB5 | AID 686964 | TR-FRET, MBD2 binding to methylated oligonucleotide; in the data active means inhibition above about 13%
# Neddyl block = inhibitors of human cullin neddylation; TR-FRET cullin neddylation, biochemical; AID 651699; calls only at 25 µM; 0.58% of 360,000 active; in the data active means inhibition above about 36%
# Neddyl inh conf = confirmation of human cullin neddylation inhibitors; 13% of 1,800 active; AID 652217; TR-FRET cullin neddylation biochemical assay; calls only at 25 µM; shares compounds with Neddyl block; in the data active means inhibition above about 40%;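 further: neddylation substrate is the cullin 1 ring ligase complex with SKP2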
# Starred values were filed as active, the others as inactive; i = inactive; / = not tested or not shown; + = active, no number. Hits are enriched below; roughly 3.1% of the tested compounds scored in any of these assays.
SMILES,proKLK7 act,LEDGF integ inh,UHRF1 MBD2 ctr,Rin1 Abl inh,MBD2 DNA inh,Neddyl block,Neddyl inh conf
Cc1ccc(S(=O)(=O)N(C)C[C@H]2Oc3cc(C#CC4CCCC4)ccc3S(=O)(=O)N([C@H](C)CO)C[C@H]2C)cc1,1,0,22*,1,5,i,/
Cc1cc(=O)n(-c2ccccc2Cl)[nH]1,0,1,2,0,-6,i,/
Cc1ccc2nc(-c3ccco3)c(Cc3ccsc3)n2c1,0,-1,23*,/,7,/,/
Cc1ccn2c(=O)c(C(=O)NC3CCCCC3C)c(O)nc2c1 (stereo not drawn),-4,-4,1,0,-3,+,i
CCOc1ccc(NC(=S)N2CCN(c3ccc(N4CCOCC4)nn3)CC2)cc1,9,1,17,0,1,+,i
CCCCn1nnnc1C1(C)CCC(=O)N1CC1CCCCC1 (stereo not drawn),0,0,1,/,0,i,/
Cc1cc(C)n(CCOc2ccc(Br)cc2)n1,0,1,1,1,3,i,/
CC1Oc2ccccc2C=C1/C=N/NC(=O)c1ccccc1O (stereo not drawn),-2,5,-2,-2,-8,+,i
COc1ccc(/C=C(\C#N)c2nc3ccccc3[nH]2)cc1O,2,-3,-3,-7,-4,i,/
O=C(NCCc1ccc(Cl)cc1)C1=CC=CN2CCS(=O)(=O)N=C12,3,3,-4,4,1,+,+
N#Cc1nc(-c2cccs2)oc1NCc1ccc(Cl)cc1,-18,7,1,-1,-4,/,/
CCC(=O)Nc1ccc(S(=O)(=O)NC[C@H]2O[C@@H](n3cc(C)c(=O)[nH]c3=O)C[C@@H]2O)cc1,0,-2,-2,0,3,i,/
CCOC(=O)c1[nH]c2ccc(C(=O)OC)cc2c1C(=O)OCC,-1,2,8,3,-5,+,i
NC(=O)C1CCN(C(=O)COc2ccc3c4c(c(=O)oc3c2)CCCC4)CC1,0,2,-1,0,0,/,/
Cn1c(N/N=C/c2cccs2)nc2c1c(=O)n(Cc1ccccc1)c(=O)n2C,-1,5,-3,-4,-8,+,i
Cc1ccc(C(O)c2ncc(-c3cccc4ccccc34)[nH]2)cc1F (stereo not drawn),0,1,-1,-5,3,+,i
COc1cc(N2C[C@@]3(O)CC[C@@H](O)[C@@H](OC)[C@@H]3[C@@](C)(O)[C@@H]2CC=C(C)C)cc(OC)c1OC,0,-1,0,/,2,/,/
CNc1c(NS(=O)(=O)c2ccc(C(C)(C)C)cc2)c(=O)oc2ccccc12,-1,-3,2,1,1,+,i
COC(=O)[C@]12C[C@H](CC(=O)N3CCCC3)C(=O)N(Cc3ccc(Cl)cc3Cl)C1=C[C@H](C1CCCC1)O[C@@H]2C,0,0,0,/,-5,/,/
CN(C)c1ccc(/C=C/C=N/Nc2nc(N3CCOCC3)nc(N3CCOCC3)n2)cc1,-35,2,-1,-1,-5,/,/
O=c1[nH]c2ccccc2c2nc3ccccn3c12,0,1,-2,-2,-1,i,/
CCOC(=O)C1=C(N)OC2=C(C(=O)CCC2)C1c1cccnc1 (stereo not drawn),0,-4,0,0,2,i,/
CN(CC(=O)N1CCN(c2ccccc2)CC1)S(=O)(=O)c1cnc[nH]1,1,2,29*,-1,-2,i,/
COc1ccccc1-c1sc2cc3c(cc2c1C#Cc1cncn1C)OCO3,-24,-1,1,2,-4,+,+
COc1ccc(C(=O)N/N=C(\C)c2ccc3c(c2)C2C=CCC2C(c2ccccc2)N3)cc1 (stereo not drawn),/,/,/,-2,/,i,/
SMILES,proKLK7 act,LEDGF integ inh,UHRF1 MBD2 ctr,Rin1 Abl inh,MBD2 DNA inh,Neddyl block,Neddyl inh conf
CCOC(=O)Cn1ccc(-c2ccccc2)c(C#N)c1=O,1,2,-1,3,-4,i,/
Cc1nnc(N2CCC(C(=O)NC3CCC(C)CC3)CC2)c2nn(-c3ccc(Cl)cc3)c(C)c12 (stereo not drawn),/,/,/,2,/,+,i
Cc1ccc(-c2cc(C(=O)NN=C/C=C/c3ccco3)[nH]n2)cc1C,0,13,0,/,-3,/,/
COc1ccc(Cn2nnnc2CN(Cc2cc3cc(C)ccc3[nH]c2=O)C2CCCC2)cc1,2,0,1,5,1,i,/
O=C(NCC1CCCO1)C(Cc1ccccc1)N1C(=O)C2C3C=CC(C4CC34)C2C1=O (stereo not drawn),0,2,1,0,3,i,/
CCOc1cc(C2C(C#N)=C(N)Oc3n[nH]c(CC)c32)ccc1OCCN1CCOCC1 (stereo not drawn),-1,-1,22*,3,5,i,/
CCOC(=O)c1c(-c2ccccc2)csc1N1C(=O)Nc2ccccc2N1O,0,4,1,2,0,i,/
Cc1cccc(C(=O)Nc2sc3c(c2C(=O)O)CCCC3)c1,0,-1,0,2,5,i,/
CCOc1ccc(S(=O)(=O)Nc2ccccc2C(=O)NCc2ccco2)cc1,-2,2,1,0,5,+,i
CC(C)CC(=O)NCCCCc1ccccc1,0,3,21*,3,-2,i,/
CC(=O)c1ccc(OCc2cn(CC(=O)c3ccc(O)cc3)nn2)cc1,0,4,21*,1,4,i,/
Cc1ccc2oc(-c3ccco3)cc(=O)c2c1,12,-3,-3,-7,1,+,+
O=C(O)c1ccc(/C=N/NC(=O)c2ccc(CN3c4cccc5cccc(c45)S3(=O)=O)cc2)cc1,-12,1,1,0,0,+,+
Cc1csc(N2CCN(c3cc4c(cc3Cl)nc(-c3ccncc3)n4CCCN3CCCC3)CC2)n1,0,0,0,0,1,+,i
CCCN1CCC(C)(C(=O)Nc2cccc(OC(C)C)c2)C1 (stereo not drawn),0,5,0,-2,3,i,/
Cc1sc2ncnc(N/N=C/c3ccccc3O)c2c1C,-2,0,-4,0,-3,+,/
Cn1cnc(S(=O)(=O)Nc2ccc(OC(F)F)cc2)c1,0,-1,4,-5,0,+,i
COc1cc(/C=C/C(=O)NCc2cccnc2)cc(OC)c1OC,0,-2,-1,-4,-2,+,i
C=CCNC(=O)C(=O)NCC(c1ccc2c(c1)OCO2)N1CCOCC1 (stereo not drawn),0,0,-2,1,-6,i,/
CC=C1OC(n2cnc3c(N)ncnc32)C(O)C1O (stereo not drawn),0,0,1,0,3,+,i
